# According to PubChem BioAssay AID485358 (National Center for Advancing Translational Sciences (NCATS), 2010):
# Out of some 340,000 compounds screened, about 1,800 (0.53%) were called active. Shown is part of a subset that was picked to be rich in actives. Unmarked numbers belong to inactive results.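 The calls were made as follows: active = activation over 3 SD above normal in the single-dose calcium agonist read (cut at about 30% in these data); inactive = the rest.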
# Target: D(2) dopamine receptor (Homo sapiens) (UniProt P14416)
# Sequence (P14416 whole entry, looked up): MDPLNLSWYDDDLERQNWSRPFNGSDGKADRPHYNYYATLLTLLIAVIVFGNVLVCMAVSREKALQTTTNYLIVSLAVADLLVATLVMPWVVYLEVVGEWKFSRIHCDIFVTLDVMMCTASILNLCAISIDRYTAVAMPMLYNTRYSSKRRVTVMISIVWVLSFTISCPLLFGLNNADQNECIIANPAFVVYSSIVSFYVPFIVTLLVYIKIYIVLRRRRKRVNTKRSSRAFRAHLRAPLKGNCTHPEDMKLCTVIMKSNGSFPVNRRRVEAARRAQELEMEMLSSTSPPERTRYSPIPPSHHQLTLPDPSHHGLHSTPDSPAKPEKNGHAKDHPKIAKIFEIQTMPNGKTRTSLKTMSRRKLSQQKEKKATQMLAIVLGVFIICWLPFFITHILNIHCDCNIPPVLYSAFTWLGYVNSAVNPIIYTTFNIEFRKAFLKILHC
# Assay: HTS Assay for Allosteric Agonists of the Human D2 Dopamine Receptor: Primary Screen for Agonists; also: 0% is about no effect
# Conditions: HEK293 T-REx D2 cells, calcium flux agonist mode; at 2 µM; stronger effect = higher value
# Source text: NIH Chemical Genomics Center [NCGC] NIH Molecular Libraries Probe Centers Network [MLPCN] MLPCN Grant: NS064831-01 Assay Submitter (PI): David Sibley Dopamine receptors (DARs) are involved in the etiology and/or therapy of a number of neuropsychiatric and endocrine disorders. For instance, all receptor-based antiparkinsonian drugs work via stimulating the D2 DAR subtype whereas all FDA-approved antipsychotic agents are antagonists of this receptor. […] There are three different types of allosteric modulators that we are seeking, two of which will stimulate or augment receptor signaling, allosteric agonists and potentiators, while the third, allosteric antagonists, will attenuate receptor signaling. The present primary screening assay measures compound agonism by tracking calcium flux in a […], inducible Hek293 Trex D2 cell line.
# Freshly passaged cells are plated in 1536 well black, clear bottom plates at a density of 4000 cells/well in 3 ul of complete media containing 1x tetracycline inducer. After an overnight incubation at […] in 5% CO2, cells are loaded with 2 ul of the no wash Calcium Assay Kit (ABD Bioquest) and incubated at room temperature for 30 to 90 minutes. Agonist read: A 10 cycle (1 second/cycle) baseline measurement is taken and then the FDSS online 1536 pintool delivers 23 nl of compound library (as well as dopamine controls) to the plate. The plate is measured for kinetically at 1 cycle/sec for 180 seconds and is considered to be the agonist portion of the assay (eg, compounds which activate a positive calcium response during this portion are flagged as potential agonists). Following the 180 second read, 1 ul of either an EC20 (positive modulation assay) or EC80 (negative modulation assay) is delivered by an onboard pipette head. Measurements are taken kinetically for an additional 180 seconds.
row,SMILES,activation
1,O=C(CN1CCN(C(=O)c2ccco2)CC1)Nc1ccc(Cl)c(C(F)(F)F)c1,-0.254%
2,CC(C(=O)O)N1C(=O)c2cccc3cccc1c23 (centres undefined),0.197%
3,O=C(CSc1nc2c(c(=O)[nH]1)CN(Cc1ccc3c(c1)OCO3)CC2)Nc1cc(F)ccc1F,0.843%
4,COc1cccc(OC)c1C(=O)N1CCN(Cc2cccnc2)CC1,1.08%
5,COc1ccc(-c2nn(CC(=O)Nc3ccccc3F)c3c2cnc2ccc(F)cc23)cc1,0.341%
6,O=C(Cn1cc(SCc2ccccc2)c2ccccc21)N1CCCCC1,0.397%
7,Cc1cc(C)cc(NC(=O)COc2coc(CN3CCN(c4ccccc4)CC3)cc2=O)c1,5.66%
8,O=C(Nc1ccccc1C(=O)N1CCCCC1)c1ccco1,-0.0145%
9,CS(=O)(=O)c1ccc(Cl)c(NC(=O)COC(=O)c2cccc(S(=O)(=O)N3CCCC3)c2)c1,-0.318%
10,CCn1c(=O)c(=O)n(CC)c2cc(N3CCCCC3)c(NC(=O)c3cccc(F)c3)cc21,-0.09%
11,CC(CCc1ccc(O)cc1)NCc1ccc(Cl)cc1Cl (centres undefined),32.8% (active)
12,CC(=C1C(=O)c2ccccc2C1=O)N1CCN(c2ccccn2)CC1,62.2% (active)
13,COc1ccccc1-c1noc(-c2ccc(NCc3ccccc3)c([N+](=O)[O-])c2)n1,-0.924%
14,COc1ccc(CNC(=O)C(C)NCc2ccccc2Cl)cc1 (centres undefined),-0.182%
15,CCOc1cc(C2c3c(-c4ccc(Br)cc4)n[nH]c3C(=O)N2c2ccc(Cl)cc2)ccc1O (centres undefined),0.413%
16,COc1cc(C(=O)NCC(c2ccc(Cl)cc2)N2CCOCC2)cc(OC)c1OC (centres undefined),-0.027%
17,O=C(CCN1CCN(C/C=C/c2ccccc2)CC1)Nc1cccc(F)c1,1.58%
18,O=C(CC1C(=O)NCCN1C(=O)c1ccc([N+](=O)[O-])cc1)Nc1cccc(Cl)c1 (centres undefined),-0.121%
19,O=C(CN1CCN(c2ncccn2)CC1)Nc1ccccc1C(F)(F)F,57.8% (active)
20,Cc1nn(C)cc1N1C(=O)c2cccc3c(N)ccc(c23)C1=O,74% (active)
21,COc1ccc(-c2cn3nc(N4CCCC(C(=O)NCCCOC(C)C)C4)sc3n2)cc1 (centres undefined),-0.281%
22,Cc1ccc(-n2c(=O)c3cccnc3n2CC(=O)NCc2ccc(F)cc2)cc1C,0.0353%
23,O=C(NCCc1ccc(Cl)cc1)c1ccc2c(c1)N(Cc1ccc(F)cc1)C(=O)CS2,-0.585%

row,SMILES,activation
1,COc1cccc(OC)c1OCCN1CCN(C(=O)c2ccco2)CC1,87.8% (active)
2,Cc1cc(C)cc(NC(=O)Cn2nc(N3CCN(c4ccccc4)CC3)ccc2=O)c1,0.0127%
3,Cc1c(Cl)cccc1NC(=O)CCC(=O)N/N=C/c1ccco1,0.478%
4,CC(=O)NCC(O)c1ccc([N+](=O)[O-])cc1 (centres undefined),-2.19%
5,Cc1ccc(-n2c(SCC(=O)Nc3cccc(F)c3)nc3c(oc4ccccc43)c2=O)cc1C,2.59%
6,COc1ccccc1NC(=O)CSc1oc(-c2ccco2)nc1S(=O)(=O)c1ccc(Br)cc1,-0.604%
7,O=C(c1ccc2c(c1)N(Cc1ccccc1)C(=O)c1ccccc1S2(=O)=O)N1CCCC1,1.63%
8,CCN(CC)c1ccc2oc(=O)c(C)nc2c1,33.2% (active)
9,O=C(CSC1CC(=O)N(CCc2ccccc2)C1=O)Nc1ccc(Cl)cc1 (centres undefined),49.2% (active)
10,CCCCN1C(=O)c2[nH]nc(-c3ccccc3O)c2C1c1cccc(OCc2ccccc2)c1 (centres undefined),-0.42%
11,CNC(=S)N1CCN(c2ccccn2)CC1,2.09%
12,Cc1ccc(F)cc1NC(=O)N1CCCN(c2ccc(C(F)(F)F)cn2)CC1,0.948%
13,COc1ccc2oc(=O)cc(CN3CCOCC3)c2c1,0.172%
14,O=C(CC1NCCNC1=O)Nc1cc(Cl)cc(Cl)c1 (centres undefined),-0.701%
15,COc1ccc(-c2cn3nc(N4CCC(C(=O)Nc5cccc(C)c5C)CC4)sc3n2)cc1,1.52%
16,COc1ccc(C2=NC(c3ccncc3)=Nc3ccc(Br)cc3N2)cc1,2.06%
17,COc1ccc2c(CN3CCN(S(=O)(=O)c4cccs4)CC3)cc(=O)oc2c1,1.59%
18,COc1cc(C(=O)N2CCN(c3ccc(Nc4ccc(C)cc4)nn3)CC2)cc(OC)c1OC,-0.205%
19,Cc1nc2ccc(S(=O)(=O)NC(C(=O)NCc3ccccc3Cl)C(C)C)cc2s1 (centres undefined),-0.364%
20,Cc1ccc(O)c(-c2cc(C(=O)Nc3c(C)n(C)n(-c4ccccc4)c3=O)[nH]n2)c1,34.8% (active)
21,C=Cc1ccc(Cn2c(C(=O)OC)cc3sc(C)cc32)cc1,0.446%
22,COc1ccc(-c2nn3c(=O)cc(CN4CCN(C(=O)c5ccc(OC)c(OC)c5)CC4)nc3s2)cc1,0.0582%
23,O=C(COc1ccc(Cl)cc1)Nc1ccc(-c2nc3cc(Cl)ccc3o2)c(O)c1,1.1%

row,SMILES,activation
1,Cc1ccccc1C(=O)Nc1cc(C)c(O)c(-c2nc3ccccc3o2)c1,-0.387%
2,COc1cc(C(CC(=O)NCCC(C)C)N2Cc3ccccc3C2=O)cc(OC)c1OC (centres undefined),2.01%
3,CCN(CCCNC(=O)CSc1cc(=O)n(C)c2cc(Cl)ccc12)c1cccc(C)c1,0.221%
4,COc1ccccc1CN1CCC(CNC(=O)c2cnn(-c3ccccc3Cl)c2C2CCN(C(=O)OC(C)(C)C)CC2)CC1,3.36%
5,O=C(CN1CCN(c2ccccn2)CC1)Nc1ccc(Br)cc1,43.9% (active)
6,Cc1ccc(OCCn2c(CNc3ccccc3C)nc3ccccc32)cc1,0.246%
7,CCc1ccc2oc(-c3ccc(N)cc3)nc2c1,0.79%
8,Cc1c(CC(=O)N2CCN(C(=O)C3COc4ccccc4O3)CC2)c(=O)oc2c(O)c(O)ccc12 (centres undefined),86.6% (active)
9,Cc1cc(OC(C)C(=O)Nc2sc3c(c2C(N)=O)CCCC3)ccc1Cl (centres undefined),-0.192%
10,Cc1ccccc1N1CCN(CCCOc2ccc3c(C)cc(=O)oc3c2)CC1,80.1% (active)
11,N#Cc1ccsc1NC(=O)CN1CCN(S(=O)(=O)c2cc(Cl)ccc2Cl)CC1,3.35%
12,COC(=O)C1=C(c2ccccc2)c2ccccc2S(=O)(=O)N1CC(=O)Nc1ccccc1C(F)(F)F,-0.526%
13,N#C/C=C/N1CCN(Cc2ccc3c(c2)OCO3)CC1,0.771%
14,CCc1nnc(SCc2c(F)cccc2Cl)c2cc3sccc3n12,0.47%
15,Cc1ccc(CSc2nc3ccsc3c(=O)n2CCC(C)C)cc1,0.237%
16,CS(=O)(=O)N1CCC(C(=O)N2CCN(c3ccccc3)CC2)CC1,6.31%
17,CC(C(=O)N(C)CC(=O)Nc1ccccc1C(F)(F)F)N1C(=O)c2ccccc2C1=O (centres undefined),-0.167%
18,CC(CCc1ccccc1)NCC(O)c1cccc([N+](=O)[O-])c1 (centres undefined),59.5% (active)
19,Cc1ccc(O)c(-c2cc(C(=O)NCc3ccccc3)[nH]n2)c1,0.766%
20,CCOC(=O)c1cccc(NC(=O)C2CCN(c3ncnc4c3nc3n4CCCCC3)CC2)c1,-0.296%
21,CCOc1ccc(N(CC)C(=O)c2noc3c2COc2ccc(C)cc2-3)cc1,0.123%
22,COc1cccc(NC(=O)N2CCN(C(=O)c3nsc4ccccc34)CC2)c1,-0.159%
23,Cn1c(CCN2CCCCCC2)nc2cc(NC(=O)Nc3ccccc3)ccc21,1.58%

row,SMILES,activation
1,Cc1ccc(C)c(CN2C(=O)c3ccccc3S(=O)c3ccc(C(=O)N4CCOCC4)cc32)c1 (centres undefined),0.908%
2,CCOc1ccc(/C=C(\C#N)c2nc3ccccc3c(=O)[nH]2)cc1OC,-1.7%
3,COc1ccc(OC)c(-c2noc(N3CCN(c4cc(Cl)ccc4C)CC3)n2)c1,0.838%
4,COc1ccc(OC)c(C(=O)c2ccc(C(=O)N3CCN(Cc4csc(C)n4)CC3)cc2)c1,37.6% (active)
5,Cc1ccc2c(=O)oc(N(C)C)nc2c1,-0.369%
6,CCc1ccc(Sc2cc(C(=O)NCCCOC(C)C)c3ccccc3n2)cc1,0.0547%
7,O=C(CCC1CCCN(C(=O)Cc2ccc(F)cc2)C1)N1CCN(c2ccccn2)CC1 (centres undefined),0.424%
8,CCOc1ccccc1C(=O)NC1(C(F)(F)F)NC(=O)N(CCc2ccc(OC)c(OC)c2)C1=O (centres undefined),-1.49%
9,COc1ccc(CNC(=O)CSCc2nc(-c3ccccc3F)oc2C)cc1,-0.228%
10,O=CN1CCN(C(=O)c2ccc(Br)o2)CC1,0.34%
11,OC(COc1ccc2c(c1)CCC2)CN1CCN(c2cccc(Cl)c2)CC1 (centres undefined),55.1% (active)
12,O=C(NCc1ccc(Cl)cc1)c1ccc2c(c1)nnn2C1CCCC1,-0.221%
13,OC(COc1cccc2ccccc12)CN1CCN(c2ccccn2)CC1 (centres undefined),66.3% (active)
14,COc1ccc(NC(=O)CN2CCCN(Cc3ccccc3)S2(=O)=O)cc1,-1.11%
15,O=C(CN1CCN(c2ccccn2)CC1)NC1CCCCC1,67.6% (active)
16,Cn1c(C(=O)NCCc2ccsc2)cc2c(=O)n(C)c3ccccc3c21,0.0188%
17,CCC1=Nc2cc(C(=O)NCC(C)c3ccccc3)ccc2Sc2ccc(C)cc21 (centres undefined),-0.272%
18,Cc1cc(C)c(/C=C2\C(=O)Nc3ccccc32)[nH]1,39.4% (active)
19,CCN(CCCNC(=O)c1ccc2c(c1)NC(=O)CN2C)c1cccc(C)c1,37.3% (active)
20,COc1ccccc1CN1CCC(CNC(=O)c2cnn(-c3cccc(Cl)c3)c2C2CCN(C(=O)OC(C)(C)C)CC2)CC1,1.52%
